Data reported in ChEMBL document CHEMBL2218924, “A broad activity screen in support of a chemogenomic map for kinase signalling research and drug discovery” (Biochem J, 2013).

Legend:
[1] = target: Serine/threonine-protein kinase PAK 6 (Homo sapiens) (UniProt Q9NQU5); conditions: at 1 µM
[2] = target: Serine/threonine-protein kinase PAK 6 (Homo sapiens) (UniProt Q9NQU5); conditions: at 10 µM
[3] = target: PAS domain-containing serine/threonine-protein kinase (Homo sapiens) (UniProt Q96RG2); conditions: at 1 µM
Sequence of PAS domain-containing serine/threonine-protein kinase (Homo sapiens) (Q96RG2 whole entry, the tested form may be a part): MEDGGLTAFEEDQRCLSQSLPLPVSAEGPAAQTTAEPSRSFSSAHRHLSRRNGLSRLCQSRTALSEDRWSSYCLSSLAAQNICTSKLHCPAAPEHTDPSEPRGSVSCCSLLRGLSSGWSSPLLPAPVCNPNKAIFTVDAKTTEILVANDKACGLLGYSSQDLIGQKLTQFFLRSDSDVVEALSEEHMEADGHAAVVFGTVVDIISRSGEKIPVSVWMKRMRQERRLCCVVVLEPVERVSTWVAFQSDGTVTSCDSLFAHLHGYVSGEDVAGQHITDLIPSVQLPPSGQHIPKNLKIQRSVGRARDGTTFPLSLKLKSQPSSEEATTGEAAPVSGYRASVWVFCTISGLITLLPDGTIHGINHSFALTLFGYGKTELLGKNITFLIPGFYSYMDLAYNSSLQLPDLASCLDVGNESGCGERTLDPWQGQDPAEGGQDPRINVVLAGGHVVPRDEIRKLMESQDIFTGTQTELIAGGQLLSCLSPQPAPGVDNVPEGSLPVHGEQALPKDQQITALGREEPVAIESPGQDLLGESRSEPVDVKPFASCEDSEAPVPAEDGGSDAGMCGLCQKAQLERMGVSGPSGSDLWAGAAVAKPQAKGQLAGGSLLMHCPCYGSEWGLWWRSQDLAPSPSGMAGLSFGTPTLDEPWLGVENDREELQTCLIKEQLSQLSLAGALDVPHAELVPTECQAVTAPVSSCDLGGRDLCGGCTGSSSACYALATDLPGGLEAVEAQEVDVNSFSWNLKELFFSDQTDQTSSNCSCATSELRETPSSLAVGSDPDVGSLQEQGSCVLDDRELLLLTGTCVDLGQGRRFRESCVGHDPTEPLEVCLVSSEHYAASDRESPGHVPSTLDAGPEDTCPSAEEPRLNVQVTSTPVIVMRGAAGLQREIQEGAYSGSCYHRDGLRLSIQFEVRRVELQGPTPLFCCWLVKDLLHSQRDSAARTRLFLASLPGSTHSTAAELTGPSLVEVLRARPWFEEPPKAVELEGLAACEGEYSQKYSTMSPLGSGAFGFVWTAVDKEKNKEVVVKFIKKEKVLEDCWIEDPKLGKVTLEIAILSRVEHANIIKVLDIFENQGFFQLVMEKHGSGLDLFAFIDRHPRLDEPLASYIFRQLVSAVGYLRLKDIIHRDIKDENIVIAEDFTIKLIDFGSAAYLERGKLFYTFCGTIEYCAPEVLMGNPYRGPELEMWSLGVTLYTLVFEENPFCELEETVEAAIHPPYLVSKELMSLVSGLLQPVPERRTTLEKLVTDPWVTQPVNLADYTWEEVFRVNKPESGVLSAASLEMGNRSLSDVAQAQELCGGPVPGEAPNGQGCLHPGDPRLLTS

[4] = target: PAS domain-containing serine/threonine-protein kinase (Homo sapiens) (UniProt Q96RG2); conditions: at 10 µM
[5] = target: Activated CDC42 kinase 1 (Homo sapiens) (UniProt Q07912); conditions: at 1 µM
[6] = target: Activated CDC42 kinase 1 (Homo sapiens) (UniProt Q07912); conditions: at 10 µM
[7] = target: T1, Activin receptor type-1B (Homo sapiens) (UniProt P36896); conditions: at 1 µM
T1 sequence (whole entry): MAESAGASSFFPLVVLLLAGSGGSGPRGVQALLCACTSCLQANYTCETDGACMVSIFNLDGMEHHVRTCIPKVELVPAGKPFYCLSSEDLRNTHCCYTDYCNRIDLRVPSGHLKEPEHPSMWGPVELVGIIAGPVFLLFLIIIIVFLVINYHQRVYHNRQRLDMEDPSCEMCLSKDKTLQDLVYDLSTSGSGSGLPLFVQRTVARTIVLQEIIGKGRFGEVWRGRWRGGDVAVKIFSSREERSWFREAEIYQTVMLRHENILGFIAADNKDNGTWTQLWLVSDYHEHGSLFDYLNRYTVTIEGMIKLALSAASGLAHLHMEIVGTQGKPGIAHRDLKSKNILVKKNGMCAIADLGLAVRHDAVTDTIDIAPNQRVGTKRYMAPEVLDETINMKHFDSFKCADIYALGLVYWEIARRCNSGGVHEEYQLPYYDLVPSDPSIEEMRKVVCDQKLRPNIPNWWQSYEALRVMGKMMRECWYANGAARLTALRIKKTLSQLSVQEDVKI

[8] = target: T1, Activin receptor type-1B (Homo sapiens); conditions: at 10 µM
[9] = target: T2, AMP-activated protein kinase (AMPK) alpha-1/beta-1/gamma-1 (Homo sapiens) (UniProt P54619+Q9Y478+Q13131); conditions: at 1 µM
T2 sequence (P54619 whole entry): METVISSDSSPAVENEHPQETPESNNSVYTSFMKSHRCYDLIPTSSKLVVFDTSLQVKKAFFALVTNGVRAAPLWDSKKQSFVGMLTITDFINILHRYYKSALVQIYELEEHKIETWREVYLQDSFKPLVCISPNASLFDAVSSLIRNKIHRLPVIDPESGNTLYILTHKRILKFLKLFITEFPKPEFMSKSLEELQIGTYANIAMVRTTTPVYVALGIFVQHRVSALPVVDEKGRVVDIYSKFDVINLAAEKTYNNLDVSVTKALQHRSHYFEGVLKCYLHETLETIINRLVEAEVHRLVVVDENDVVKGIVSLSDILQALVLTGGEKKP
T2 sequence (Q13131 whole entry partner): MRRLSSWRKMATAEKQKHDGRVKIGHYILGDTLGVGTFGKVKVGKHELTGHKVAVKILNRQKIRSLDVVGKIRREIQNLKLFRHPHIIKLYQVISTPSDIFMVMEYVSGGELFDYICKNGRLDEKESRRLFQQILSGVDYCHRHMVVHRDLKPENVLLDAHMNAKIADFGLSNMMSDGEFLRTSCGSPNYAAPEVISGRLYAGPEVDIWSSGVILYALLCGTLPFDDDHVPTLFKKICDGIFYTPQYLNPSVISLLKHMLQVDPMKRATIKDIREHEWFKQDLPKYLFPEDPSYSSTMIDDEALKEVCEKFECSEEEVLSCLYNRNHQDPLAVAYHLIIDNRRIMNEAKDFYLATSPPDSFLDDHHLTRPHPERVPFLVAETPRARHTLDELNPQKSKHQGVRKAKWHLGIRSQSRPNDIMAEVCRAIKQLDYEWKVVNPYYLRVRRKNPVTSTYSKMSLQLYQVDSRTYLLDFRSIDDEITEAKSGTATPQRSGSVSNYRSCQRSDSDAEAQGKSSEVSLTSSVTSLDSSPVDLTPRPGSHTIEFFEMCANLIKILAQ
T2 sequence (Q9Y478 2-270 partner limits assumed): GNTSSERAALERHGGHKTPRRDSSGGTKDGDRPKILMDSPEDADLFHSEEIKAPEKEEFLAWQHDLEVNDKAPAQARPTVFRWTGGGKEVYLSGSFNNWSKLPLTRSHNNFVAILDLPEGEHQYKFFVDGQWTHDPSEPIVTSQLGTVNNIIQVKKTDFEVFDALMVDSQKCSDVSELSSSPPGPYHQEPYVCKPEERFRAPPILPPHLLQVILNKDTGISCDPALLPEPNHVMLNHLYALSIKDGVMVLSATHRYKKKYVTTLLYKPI

[10] = target: T2, AMP-activated protein kinase (AMPK) alpha-1/beta-1/gamma-1 (Homo sapiens); conditions: at 10 µM
[11] = target: T3, AMP-activated protein kinase, AMPK (Homo sapiens) (UniProt P54646+O43741+P54619+Q9UGJ0+Q9Y478+Q13131+Q9UGI9); conditions: at 1 µM
[12] = target: T4, NUAK family SNF1-like kinase 1 (Homo sapiens) (UniProt O60285); conditions: at 1 µM
T4 sequence (whole entry): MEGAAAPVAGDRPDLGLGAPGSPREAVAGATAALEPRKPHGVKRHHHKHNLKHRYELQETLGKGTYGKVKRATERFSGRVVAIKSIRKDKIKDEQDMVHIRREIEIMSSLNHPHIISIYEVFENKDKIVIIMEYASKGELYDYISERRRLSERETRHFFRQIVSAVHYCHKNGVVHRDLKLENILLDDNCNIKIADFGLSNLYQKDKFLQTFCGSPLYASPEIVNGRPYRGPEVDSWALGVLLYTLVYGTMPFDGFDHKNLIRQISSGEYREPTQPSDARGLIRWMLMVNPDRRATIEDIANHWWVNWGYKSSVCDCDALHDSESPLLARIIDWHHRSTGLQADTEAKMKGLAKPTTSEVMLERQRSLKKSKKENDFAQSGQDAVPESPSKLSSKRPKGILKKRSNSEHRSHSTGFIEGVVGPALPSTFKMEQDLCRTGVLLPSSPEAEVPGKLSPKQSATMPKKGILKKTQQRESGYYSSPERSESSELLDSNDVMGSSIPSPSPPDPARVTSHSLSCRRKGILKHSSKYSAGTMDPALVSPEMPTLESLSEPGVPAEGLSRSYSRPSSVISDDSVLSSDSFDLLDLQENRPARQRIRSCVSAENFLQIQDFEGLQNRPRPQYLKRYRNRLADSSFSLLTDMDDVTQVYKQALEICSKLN

[13] = target: T4, NUAK family SNF1-like kinase 1 (Homo sapiens); conditions: at 10 µM
[14] = target: T5, Mitogen-activated protein kinase kinase kinase 5 (Homo sapiens) (UniProt Q99683); conditions: at 1 µM
T5 sequence (whole entry): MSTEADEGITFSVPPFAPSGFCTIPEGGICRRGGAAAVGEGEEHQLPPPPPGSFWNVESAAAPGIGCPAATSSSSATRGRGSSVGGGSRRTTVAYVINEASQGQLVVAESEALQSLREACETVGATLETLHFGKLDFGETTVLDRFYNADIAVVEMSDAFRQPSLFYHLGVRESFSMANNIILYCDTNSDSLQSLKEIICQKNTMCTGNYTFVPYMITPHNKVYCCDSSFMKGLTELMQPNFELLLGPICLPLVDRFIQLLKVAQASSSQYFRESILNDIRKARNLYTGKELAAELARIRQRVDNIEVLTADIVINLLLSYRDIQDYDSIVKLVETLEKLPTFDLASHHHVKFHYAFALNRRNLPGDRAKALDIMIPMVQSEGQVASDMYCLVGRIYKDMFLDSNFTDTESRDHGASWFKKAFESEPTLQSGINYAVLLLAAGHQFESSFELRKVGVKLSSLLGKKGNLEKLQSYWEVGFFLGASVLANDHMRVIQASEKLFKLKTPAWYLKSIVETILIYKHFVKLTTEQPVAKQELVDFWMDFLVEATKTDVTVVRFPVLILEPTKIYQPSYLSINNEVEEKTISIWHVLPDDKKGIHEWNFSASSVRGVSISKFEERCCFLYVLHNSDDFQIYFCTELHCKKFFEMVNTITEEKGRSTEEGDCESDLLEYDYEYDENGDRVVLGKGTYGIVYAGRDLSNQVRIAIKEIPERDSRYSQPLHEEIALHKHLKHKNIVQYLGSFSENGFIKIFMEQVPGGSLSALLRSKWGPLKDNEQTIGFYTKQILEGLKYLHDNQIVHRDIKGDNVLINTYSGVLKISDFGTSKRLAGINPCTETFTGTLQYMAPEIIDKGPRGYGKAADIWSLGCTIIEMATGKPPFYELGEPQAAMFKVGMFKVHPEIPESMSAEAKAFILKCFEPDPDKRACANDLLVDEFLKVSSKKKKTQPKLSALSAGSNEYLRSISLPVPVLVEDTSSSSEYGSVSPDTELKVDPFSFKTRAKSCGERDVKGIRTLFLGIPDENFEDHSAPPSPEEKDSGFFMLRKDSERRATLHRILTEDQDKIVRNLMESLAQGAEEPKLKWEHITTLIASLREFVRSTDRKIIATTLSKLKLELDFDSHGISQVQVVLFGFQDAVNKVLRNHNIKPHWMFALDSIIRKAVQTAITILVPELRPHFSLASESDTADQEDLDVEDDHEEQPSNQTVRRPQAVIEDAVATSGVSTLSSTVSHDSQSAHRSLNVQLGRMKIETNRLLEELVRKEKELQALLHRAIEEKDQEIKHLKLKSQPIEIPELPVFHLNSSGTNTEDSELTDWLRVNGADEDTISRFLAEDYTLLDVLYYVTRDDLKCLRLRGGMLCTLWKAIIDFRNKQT

[15] = target: Platelet-derived growth factor receptor alpha (Homo sapiens) (UniProt P16234); conditions: at 1 µM
Sequence of Platelet-derived growth factor receptor alpha (Homo sapiens) (P16234 whole entry): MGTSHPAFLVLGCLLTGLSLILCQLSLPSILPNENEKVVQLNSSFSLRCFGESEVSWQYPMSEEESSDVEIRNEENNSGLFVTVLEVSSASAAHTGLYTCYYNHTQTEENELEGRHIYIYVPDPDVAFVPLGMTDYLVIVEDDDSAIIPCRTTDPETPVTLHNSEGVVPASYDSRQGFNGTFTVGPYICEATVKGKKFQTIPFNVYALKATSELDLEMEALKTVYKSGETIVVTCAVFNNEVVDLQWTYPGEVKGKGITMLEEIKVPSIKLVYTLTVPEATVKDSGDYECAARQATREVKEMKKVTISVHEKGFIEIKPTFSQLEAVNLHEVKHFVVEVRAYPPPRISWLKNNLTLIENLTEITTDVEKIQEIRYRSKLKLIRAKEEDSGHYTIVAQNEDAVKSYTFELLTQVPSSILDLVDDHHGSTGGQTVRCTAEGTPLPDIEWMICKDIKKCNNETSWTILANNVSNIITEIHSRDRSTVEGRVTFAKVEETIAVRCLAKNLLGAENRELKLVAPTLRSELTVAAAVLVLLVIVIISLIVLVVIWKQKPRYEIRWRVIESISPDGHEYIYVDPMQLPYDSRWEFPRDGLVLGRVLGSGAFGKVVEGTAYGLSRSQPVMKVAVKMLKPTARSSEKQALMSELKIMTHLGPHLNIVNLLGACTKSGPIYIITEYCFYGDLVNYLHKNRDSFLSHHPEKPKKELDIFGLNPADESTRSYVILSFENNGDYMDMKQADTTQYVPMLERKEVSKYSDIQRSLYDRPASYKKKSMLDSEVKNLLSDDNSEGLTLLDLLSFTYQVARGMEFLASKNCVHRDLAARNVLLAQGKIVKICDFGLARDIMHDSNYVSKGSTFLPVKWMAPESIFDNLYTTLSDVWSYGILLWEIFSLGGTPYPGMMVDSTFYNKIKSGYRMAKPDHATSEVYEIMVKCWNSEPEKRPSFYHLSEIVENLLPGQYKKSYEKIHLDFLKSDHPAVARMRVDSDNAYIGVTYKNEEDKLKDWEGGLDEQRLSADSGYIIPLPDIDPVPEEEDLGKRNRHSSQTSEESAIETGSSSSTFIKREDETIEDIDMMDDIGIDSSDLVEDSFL

[16] = target: ALK tyrosine kinase receptor (Homo sapiens) (UniProt Q9UM73); conditions: at 1 µM
[17] = target: ALK tyrosine kinase receptor (Homo sapiens) (UniProt Q9UM73); conditions: at 10 µM
[18] = target: T3, AMP-activated protein kinase, AMPK (Homo sapiens); conditions: at 10 µM
[19] = target: Serine/threonine-protein kinase PAK 5 (Homo sapiens) (UniProt Q9P286); conditions: at 1 µM
Sequence of Serine/threonine-protein kinase PAK 5 (Homo sapiens) (Q9P286 whole entry, looked up): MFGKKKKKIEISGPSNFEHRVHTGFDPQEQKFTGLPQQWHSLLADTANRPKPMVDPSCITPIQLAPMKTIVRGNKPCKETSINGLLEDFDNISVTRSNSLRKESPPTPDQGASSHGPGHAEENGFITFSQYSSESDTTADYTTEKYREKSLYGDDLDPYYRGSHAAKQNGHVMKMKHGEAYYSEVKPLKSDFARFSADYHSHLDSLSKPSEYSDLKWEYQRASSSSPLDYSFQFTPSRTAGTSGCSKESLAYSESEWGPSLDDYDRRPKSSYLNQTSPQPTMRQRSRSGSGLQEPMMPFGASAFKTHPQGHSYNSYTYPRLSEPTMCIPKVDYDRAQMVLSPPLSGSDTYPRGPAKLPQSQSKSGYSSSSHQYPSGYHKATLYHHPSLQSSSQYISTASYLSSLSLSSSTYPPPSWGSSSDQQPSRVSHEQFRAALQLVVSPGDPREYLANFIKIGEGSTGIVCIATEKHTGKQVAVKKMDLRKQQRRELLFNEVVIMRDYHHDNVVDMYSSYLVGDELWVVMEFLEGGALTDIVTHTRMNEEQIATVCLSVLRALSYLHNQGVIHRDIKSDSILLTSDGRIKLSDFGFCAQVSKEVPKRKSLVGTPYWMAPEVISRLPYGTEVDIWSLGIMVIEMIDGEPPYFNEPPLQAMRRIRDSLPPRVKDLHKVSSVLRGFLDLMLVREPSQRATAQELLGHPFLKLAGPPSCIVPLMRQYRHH

[20] = target: Serine/threonine-protein kinase PAK 5 (Homo sapiens) (UniProt Q9P286); conditions: at 10 µM

Sequence of Serine/threonine-protein kinase PAK 6 (Homo sapiens) (Q9NQU5 whole entry, looked up, the tested form may be a part): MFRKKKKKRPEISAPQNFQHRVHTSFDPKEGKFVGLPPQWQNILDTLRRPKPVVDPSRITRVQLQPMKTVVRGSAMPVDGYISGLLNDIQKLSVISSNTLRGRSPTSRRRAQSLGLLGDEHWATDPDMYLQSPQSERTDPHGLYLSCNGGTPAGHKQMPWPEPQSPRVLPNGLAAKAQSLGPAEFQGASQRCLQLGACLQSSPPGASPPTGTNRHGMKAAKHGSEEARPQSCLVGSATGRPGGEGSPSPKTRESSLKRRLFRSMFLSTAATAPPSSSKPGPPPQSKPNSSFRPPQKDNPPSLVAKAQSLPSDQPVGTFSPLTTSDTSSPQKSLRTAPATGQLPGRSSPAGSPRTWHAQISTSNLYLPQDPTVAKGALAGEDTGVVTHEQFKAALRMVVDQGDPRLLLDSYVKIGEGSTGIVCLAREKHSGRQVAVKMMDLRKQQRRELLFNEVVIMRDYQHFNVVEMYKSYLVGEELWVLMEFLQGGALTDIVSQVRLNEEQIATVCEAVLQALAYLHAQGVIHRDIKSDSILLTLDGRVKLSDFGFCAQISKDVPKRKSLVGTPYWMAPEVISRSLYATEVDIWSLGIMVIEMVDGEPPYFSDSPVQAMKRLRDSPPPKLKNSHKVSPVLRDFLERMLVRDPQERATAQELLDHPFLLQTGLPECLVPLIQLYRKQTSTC

Structure (SMILES)	residual activity [1]	residual activity [2]	residual activity [3]	residual activity [4]	residual activity [5]	residual activity [6]	residual activity [7]	residual activity [8]	residual activity [9]	residual activity [10]	residual activity [11]	residual activity [12]	residual activity [13]	residual activity [14]	residual activity [15]	residual activity [16]	residual activity [17]	residual activity [18]	residual activity [19]	residual activity [20]
CC(C)(C)c1cc(C=C(C#N)C#N)cc(Br)c1O	111%	96%	80%	44%	106%	73%	114%	48%	110%	53%	97%	116%	106%	108%	120%					
COc1cc2ncnc(Nc3ccc(O)c(Br)c3)c2cc1OC			73%																	
O=C1NC(=O)c2c1c1c3ccccc3n3c1c1c2c2ccccc2n1C1CCC3O1	19%	15%			8%	13%	90%	93%	74%	71%	55%	39%	48%	96%	93%	81%	79%	68%		
O=c1[nH]c2ccccc2n1C1CCN(Cc2ccc(-c3nc4cc5[nH]cnc5cc4nc3-c3ccccc3)cc2)CC1	121%	68%	86%	42%	98%	77%	117%	101%	108%	94%	107%	113%	80%	99%	127%	90%	63%	79%	84%	67%
COc1cc2ncnc(Nc3ccc(NC(=O)c4ccccc4)cc3)c2cc1OC			133%																	
COC(=O)[C@@]1(O)C[C@H]2O[C@]1(C)n1c3ccccc3c3c4c(c5c6ccccc6n2c5c31)C(=O)NC4	0%	-1%	14%	4%	0%	0%	24%	0%	-1%	0%	-5%	1%	1%	0%	32%	10%	1%	1%	6%	1%
